# Laboratory results: PubChem BioAssay
# Active and inactive are the calls of the source.
# Columns and labels:
# [1] = small molecules captured by biotinylated probe aFSTL3 – biochemical, small-molecule microarray, fluorescence 635/667, stem cell growth factor project, primary screen (AID 1064); details: higher = more signal;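 further: measures binding of the biotinylated anti-FSTL3 antibody to printed compounds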
# [2] = binders from COS7 lysate, DM2A8 probe, primary screen, torsin A project, cell lysate, small-molecule microarray, fluorescence 635/667 (AID 1065); details: higher = more signal, COS7 lysate expressing mutant human TOR1A
# [3] = small molecules captured by biotinylated probe aFGF2 – biochemical, small-molecule microarray, fluorescence 635/667, stem cell growth factor project, primary screen (AID 1067); details: higher = more signal;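 further: measures binding of biotinylated aFGF2 protein to printed compounds on slides; z-score merges feature fluorescence and signal-to-noise across triplicate slides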
# [4] = small molecules captured by biotinylated probe aFGF10 – biochemical, small-molecule microarray, fluorescence 635/667, stem cell growth factor project, primary screen (AID 1071); details: higher = more signal;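 further: score merges 667 nm spot intensity and signal to noise from triplicate slides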
# [5] = target: Neurogenic locus notch homolog protein 2 (Homo sapiens) (UniProt Q04721); test: small molecules binding Notch2 protein – biochemical, small-molecule microarray, 635 nm fluorescence, stem cell growth factors, primary screen (AID 1073); details: higher = more signal
# [6] = target: Pro-neuregulin-1, membrane-bound isoform (Homo sapiens) (UniProt Q02297); test: small molecules binding neuregulin-1 protein – biochemical, small-molecule microarray, fluorescence 635/667, psychiatric disease protein project, primary screen (AID 1075); details: NRG1 binding, 635 nm fluorescence, higher = more signal;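 further: score combines 667 nm spot fluorescence with signal to noise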
# [7] = test system: Neuregulin-1 EGF-like domain; test: small molecules binding NRG1 EGF domain – biochemical, small-molecule microarray, 635 nm fluorescence, primary screen (AID 1081); details: higher = more signal;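 further: binding of the protein to compounds printed on small-molecule microarray slides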
# [8] = FRG1 expression reporter modulators in myotubes – cell-based, C2C12 myotubes, firefly/Renilla luciferase, luminescence, FRG1 inhibition for FSHD, primary screen (AID 1084); details: FRG1 promoter luciferase, higher = more signal, called active from +8 up or from −8 down
# [9] = small molecules captured by biotinylated probe aFST – biochemical, small-molecule microarray, fluorescence 635/667, stem cell growth factor project, primary screen (AID 1086); details: higher = more signal;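 further: score merges 667 nm fluorescence with signal-to-noise of each printed compound spot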
# [10] = binders of probe aHhip on microarray, primary screen, stem cell growth factor project, biochemical, small-molecule microarray, fluorescence 635/667 (AID 1087); details: higher = more signal;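 further: score merges spot fluorescence at 667nm with spot signal to noise ratio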
# Sequence of Neurogenic locus notch homolog protein 2 (Homo sapiens) (Q04721 whole entry, looked up, canonical isoform): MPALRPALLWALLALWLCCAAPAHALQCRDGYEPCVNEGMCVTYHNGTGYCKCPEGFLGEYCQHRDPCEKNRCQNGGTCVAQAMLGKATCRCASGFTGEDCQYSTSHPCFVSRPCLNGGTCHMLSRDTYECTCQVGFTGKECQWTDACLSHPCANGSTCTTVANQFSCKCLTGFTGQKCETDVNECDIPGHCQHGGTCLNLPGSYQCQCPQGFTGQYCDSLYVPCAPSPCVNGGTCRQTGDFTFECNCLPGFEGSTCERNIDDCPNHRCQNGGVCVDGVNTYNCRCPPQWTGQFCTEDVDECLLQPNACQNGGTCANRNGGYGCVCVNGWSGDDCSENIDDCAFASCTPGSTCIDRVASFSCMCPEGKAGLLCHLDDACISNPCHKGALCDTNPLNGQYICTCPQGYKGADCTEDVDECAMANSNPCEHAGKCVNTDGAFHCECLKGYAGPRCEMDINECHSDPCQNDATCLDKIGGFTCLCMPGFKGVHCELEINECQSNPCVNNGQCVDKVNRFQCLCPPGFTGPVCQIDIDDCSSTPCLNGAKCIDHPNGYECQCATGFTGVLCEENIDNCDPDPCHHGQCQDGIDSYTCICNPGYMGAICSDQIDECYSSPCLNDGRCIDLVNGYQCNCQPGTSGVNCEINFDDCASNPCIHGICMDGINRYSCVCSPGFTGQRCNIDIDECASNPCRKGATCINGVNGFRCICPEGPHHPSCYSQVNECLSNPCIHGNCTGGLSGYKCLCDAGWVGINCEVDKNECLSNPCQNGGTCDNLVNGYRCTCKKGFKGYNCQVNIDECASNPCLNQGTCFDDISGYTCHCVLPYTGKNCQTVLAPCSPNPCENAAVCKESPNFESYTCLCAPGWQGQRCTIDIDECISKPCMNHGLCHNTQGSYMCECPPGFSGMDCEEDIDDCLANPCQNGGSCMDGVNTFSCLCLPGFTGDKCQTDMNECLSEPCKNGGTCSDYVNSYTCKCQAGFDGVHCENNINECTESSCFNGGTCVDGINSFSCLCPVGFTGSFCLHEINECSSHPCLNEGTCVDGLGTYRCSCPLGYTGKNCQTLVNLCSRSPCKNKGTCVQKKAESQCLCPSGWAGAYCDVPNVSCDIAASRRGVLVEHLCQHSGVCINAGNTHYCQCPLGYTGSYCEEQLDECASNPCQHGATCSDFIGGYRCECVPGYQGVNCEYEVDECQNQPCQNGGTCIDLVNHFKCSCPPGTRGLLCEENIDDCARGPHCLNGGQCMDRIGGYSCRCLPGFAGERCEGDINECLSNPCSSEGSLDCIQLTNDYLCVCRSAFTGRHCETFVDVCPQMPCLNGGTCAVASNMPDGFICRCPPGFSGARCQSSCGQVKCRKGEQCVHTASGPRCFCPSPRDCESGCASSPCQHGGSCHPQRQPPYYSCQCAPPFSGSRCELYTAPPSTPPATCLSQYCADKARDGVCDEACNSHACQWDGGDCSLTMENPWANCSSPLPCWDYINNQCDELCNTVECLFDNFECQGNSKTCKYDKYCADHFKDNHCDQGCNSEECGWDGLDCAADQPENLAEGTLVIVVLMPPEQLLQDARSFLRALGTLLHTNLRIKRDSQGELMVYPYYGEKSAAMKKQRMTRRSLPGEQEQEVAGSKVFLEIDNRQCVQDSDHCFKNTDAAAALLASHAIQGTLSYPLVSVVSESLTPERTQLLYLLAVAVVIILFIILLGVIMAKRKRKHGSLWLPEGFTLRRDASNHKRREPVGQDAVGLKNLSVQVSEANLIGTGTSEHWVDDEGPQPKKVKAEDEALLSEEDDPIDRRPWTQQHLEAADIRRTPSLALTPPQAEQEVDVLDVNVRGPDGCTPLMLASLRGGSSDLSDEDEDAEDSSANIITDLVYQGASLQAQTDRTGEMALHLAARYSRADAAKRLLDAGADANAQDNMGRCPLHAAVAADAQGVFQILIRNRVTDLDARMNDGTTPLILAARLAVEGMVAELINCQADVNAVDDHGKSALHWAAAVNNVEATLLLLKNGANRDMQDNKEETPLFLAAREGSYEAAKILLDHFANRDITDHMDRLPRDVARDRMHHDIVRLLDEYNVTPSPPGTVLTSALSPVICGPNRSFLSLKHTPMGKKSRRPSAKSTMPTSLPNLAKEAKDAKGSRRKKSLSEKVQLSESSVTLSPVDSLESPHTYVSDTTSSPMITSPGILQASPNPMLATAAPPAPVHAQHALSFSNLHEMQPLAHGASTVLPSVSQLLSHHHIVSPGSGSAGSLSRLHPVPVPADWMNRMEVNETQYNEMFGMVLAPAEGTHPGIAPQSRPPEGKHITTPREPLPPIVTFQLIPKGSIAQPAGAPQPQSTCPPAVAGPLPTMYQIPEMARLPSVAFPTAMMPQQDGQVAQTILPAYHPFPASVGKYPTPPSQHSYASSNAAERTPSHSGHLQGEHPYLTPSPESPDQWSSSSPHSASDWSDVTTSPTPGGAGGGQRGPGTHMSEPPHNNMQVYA
# Sequence of Pro-neuregulin-1, membrane-bound isoform (Homo sapiens) (Q02297 whole entry, looked up, the tested form may be a part, canonical isoform): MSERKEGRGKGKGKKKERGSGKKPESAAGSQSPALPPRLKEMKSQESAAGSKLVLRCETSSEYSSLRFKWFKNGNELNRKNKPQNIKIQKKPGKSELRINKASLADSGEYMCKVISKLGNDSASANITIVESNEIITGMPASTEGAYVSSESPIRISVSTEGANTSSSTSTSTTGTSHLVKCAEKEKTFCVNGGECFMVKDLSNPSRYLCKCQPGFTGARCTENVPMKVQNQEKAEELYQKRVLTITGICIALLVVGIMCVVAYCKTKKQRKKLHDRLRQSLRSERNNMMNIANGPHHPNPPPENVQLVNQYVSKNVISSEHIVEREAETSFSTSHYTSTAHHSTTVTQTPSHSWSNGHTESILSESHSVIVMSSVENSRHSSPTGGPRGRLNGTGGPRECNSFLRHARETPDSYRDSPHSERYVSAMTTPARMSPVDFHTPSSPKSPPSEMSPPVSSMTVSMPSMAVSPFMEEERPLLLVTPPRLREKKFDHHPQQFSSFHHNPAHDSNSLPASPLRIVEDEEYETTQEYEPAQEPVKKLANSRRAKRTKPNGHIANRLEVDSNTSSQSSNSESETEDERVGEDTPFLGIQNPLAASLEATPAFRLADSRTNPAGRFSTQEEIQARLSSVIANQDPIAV
Structure (SMILES),composite z-score [1],composite z-score [2],composite z-score [3],composite z-score [4],composite z-score [5],composite z-score [6],composite z-score [7],z-score [8],composite z-score [9],composite z-score [10]
C=C(C(=O)CC[C@H](OC(=O)c1ccccc1-c1ccccc1C(=O)O)c1ccccc1OCCO)C(C)C,-0.148,0.724,-0.163,0.782,0.393,0.61,1.18,-1.38 (inactive),0.117,-0.0994
NC(=O)NCC#Cc1ccc2c(c1)[C@]1(C(=O)N2)[C@H](C(=O)N2CCN(c3ncccn3)CC2)[C@H]2C(=O)O[C@H](c3ccccc3)[C@H](c3ccccc3)N2[C@@H]1c1ccc(OCCO)cc1,0.0085,0.0039,-0.0222,0.375,0.884,0.133,0.148,1.62 (inactive),0.548,0.0659
COc1ccc(C(O)C2C=CC3C(=O)N(c4ccccc4)C(=O)C3N2Nc2ccccc2F)cc1 (stereo not given),0.109,0.67,-0.0747,-0.0293,1.4,1.8,1.18,0.425 (inactive),0.115,-0.0296
O=C1O[C@H](c2ccccc2)[C@H](c2ccccc2)N2[C@H]1[C@@H](C(=O)N1CCCCCCC1)[C@]1(C(=O)Nc3ccc(C#CC4(O)CCCCCC4)cc31)[C@H]2c1ccccc1OCCO,4,2.61,0.935,1.46,1.83,2.5,1.33,-1.5 (inactive),3.82,1.9
CC(=O)NCCCC[C@@H]1NC(=O)[C@@H]2C[C@H](C(=O)NCCCCCCN)[C@H](c3cccc(OCCO)c3)N2C1=O,0.501,0.43,-0.0336,0.281,-0.149,1.63,1.08,2.15 (inactive),-0.0064,-0.0296
O=C(CS)NCCCCCNC(=O)[C@@H]1C[C@@H]2C(=O)N[C@@H](Cc3ccccc3)C(=O)N2[C@@H]1c1cccc(OCCO)c1,-0.0315,0.692,-0.01,0.325,0.0566,1.43,1.39,0.057 (inactive),0.0454,-0.277
CC(C)c1ccc(NN2C(C(O)Cc3ccccc3)C=CC3C(=O)N(c4ccccc4)C(=O)C32)cc1 (stereo not given),0.0399,-0.0235,0.0116,0.408,1.5,1.76,0.593,0.0899 (inactive),1.36,-0.0645
O=C1C2C=CC(C(O)c3ccc4c(c3)OCO4)N(Nc3ccccc3)C2C(=O)N1c1ccccc1 (stereo not given),0.154,-0.186,0.0917,0.847,1.55,1.46,1.09,-0.545 (inactive),1.38,-0.204
COCCOC(=O)N1C(=O)[C@@]2(c3cc(C#CCNC(N)=O)ccc31)[C@H](c1ccc(OCCO)cc1)N1[C@H](c3ccccc3)[C@H](c3ccccc3)OC(=O)[C@H]1[C@@H]2C(N)=O,0.423,0.278,0.0541,0.913,1.49,0.897,0.809,0.47 (inactive),0.715,0.351
[N-]=[N+]=NCc1ccccc1[C@H]1OC(c2ccc(OCCCO)cc2)=N[C@@]1(Cc1ccccc1)C(=O)NCCN1CCOCC1,-0.714,0.614,-0.0627,1.09,1.49,1.34,1.23,-0.731 (inactive),0.213,-0.0994
C=CCC(OC(C)=O)[C@@H]1[C@@H](N(Cc2cccc3ccccc23)C(=O)c2cccc3ccccc23)c2cc(OCCCO)ccc2N1C(=O)c1ccc2ccccc2c1 (stereo not given in full),-0.232,-0.124,0.365,0.0197,-0.833,-0.247,-0.313,-2.36 (inactive),0.268,-0.132
COCCCNC(=O)[C@@]1(Sc2ccc(C)cc2)CC(=O)N(C(C)C)[C@@H]1c1ccc(CO)cc1I,0.438,-0.107,0.0854,0.606,-0.622,1.89,1.25,-1.2 (inactive),-0.307,-0.0581
COC(=O)[C@@]1(Cc2ccc(OC)cc2)[C@H]2c3cc(C(=O)N4CCCC4)n(Cc4cc(C)n(C)n4)c3C[C@H]2CN1C(=O)c1ccccc1,0.404,0.0011,0.37,1.3,1.76,2.16,1.33,0.301 (inactive),0.821,2.67
O=C1OCCC/C=C\[C@H]2OC34C=CCN(c5ccc6ccccc6c5)C(=O)[C@H]3N(CCCO)C(=O)[C@@H]4C12 (stereo not given in full),-0.0204,0.994,-0.101,-0.316,-0.631,0.437,0.626,1.2 (inactive),-0.72,-0.12
NC(=O)N1C(=O)C2C(C1=O)C1C=C(CCCO)C2C(C2CC2)N1Cc1cccc(OC(F)(F)F)c1 (stereo not given),-0.284,0.497,-0.139,-0.238,-0.22,1.95,1.3,0.0154 (inactive),-0.108,-0.122
O=C1O[C@H](c2ccccc2)[C@H](c2ccccc2)N2[C@H]1[C@@H](C(=O)O)[C@]1(C(=O)Nc3ccc(C#CC4(O)CCCCCC4)cc31)[C@H]2c1ccc(O)cc1,-0.252,0.128,-0.166,0.439,-0.0475,1.28,0.866,-0.278 (inactive),-0.247,-0.134
O=C(NCCN1CCOCC1)[C@@H]1c2ccccc2C(=O)N(Cc2ccccc2)[C@H]1c1ccc(CO)cc1,0.39,-0.334,-0.175,-0.961,-0.913,1.77,1.1,-0.508 (inactive),-0.0557,-0.312
COC(=O)[C@@]1(Cc2ccccc2CN=[N+]=[N-])N=C(c2ccc(OCCCO)cc2)O[C@H]1c1ccccc1,1.4,-0.0284,0.118,-0.774,-0.0293,0.532,1.2,-2.17 (inactive),0.187,-0.451
COc1cc(NN2C(C(O)c3cc(OC)c(OC)c(OC)c3)C=CC3C(=O)N(c4ccccc4)C(=O)C32)cc(OC)c1OC (stereo not given),0.457,0.512,0.432,1.09,1.57,1.79,1.38,0.997 (inactive),0.669,-0.0631
O=C1C2C=CC(C(O)c3cc(C(F)(F)F)cc(C(F)(F)F)c3)N(Nc3ccccc3F)C2C(=O)N1c1ccccc1 (stereo not given),0.835,0.554,-0.0049,0.233,0.909,1.85,1.16,0.285 (inactive),0.967,-0.202
C=C[C@@H](OC)[C@H](OC(=O)Nc1ccc(OC)cc1)c1ccc(OC)c(O)c1,0.54,-0.998,-0.087,-0.624,-1.06,-0.401,1.23,3.56 (inactive),-0.857,0.0505
COc1ccc([Si](C)(C)[C@H]2[C@H](CC(=O)N3Cc4ccccc4C[C@H]3CO)O[C@@]3(C(=O)N(Cc4ccc(N5C(=O)c6cccc7cccc5c67)cc4)c4ccccc43)[C@@H]2C)cc1,-0.0494,0.245,-0.0953,0.329,0.393,1.73,1.17,-4.44 (inactive),1.07,0.61
COCC(=C=CC[C@@H](O)c1cccc(OCCO)c1)CCO,-0.117,0.0969,-0.11,0.674,0.234,0.678,1.02,0.604 (inactive),0.101,-0.0074
CC1(C)C(=O)C(c2ccccc2)=C2CN3C(=O)N(CCc4ccccc4)C(=O)C3(Cc3ccc(F)cc3)C=C21 (stereo not given),0.817,-0.339,0.248,0.173,1.47,0.536,0.631,0.927 (inactive),1.58,0.0818
O=C(O)[C@@H]1C[C@@H]2C(=O)N3CCC[C@H]3C(=O)N2[C@@H]1c1cccc(OCCO)c1,3.06,2.45,0.588,0.648,1.7,2.68,1.49,1.39 (inactive),3.21,1.1
CCCCNC(=O)c1ccc(C#C[Si](C(C)C)(C(C)C)C(C)C)c(OC(C)=O)c1,-0.294,-0.189,-0.108,0.493,1.57,0.812,1.09,-0.198 (inactive),0.207,0.0722
